Data on 14 molecules can be found in the supplement of paper PMC7556523.

Values without a mark were called inactive.

Assay [1] deals with Sporothrix brasiliensis CBS 133006. Put plainly: growth inhibition relative to untreated control; higher = more growth inhibition (more antifungal activity), active = 80 or more; extreme values may be limits of the assay. Particulars: 1 µM; 48 h. The method in brief:
(§1)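 Each value is the percent growth inhibition compared with cells left untreated. Reference isolates were grown as yeast-form cells in brain heart infusion broth with 2% glucose for 7 days at 36°C, then exposed at 1 x 10^5 CFU/ml to library compounds at a final 1 μM for 48 h at 35°C in 5% CO2. Growth was inspected visually under an inverted light microscope and quantified by spectrophotometric readings, with runs in quadruplicate.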

Assay [2] concerns Sporothrix schenckii ATCC 32286. The assay is described as above. The following applies: 1 µM; 48 h. The method in brief:
as §1

For the molecule `CC1(C)OB(O)c2ccc(C3=NOC(c4cc(Cl)c(F)c(Cl)c4)(C(F)(F)F)C3)cc21` (stereo not drawn), the growth inhibition was 0.5% in assay [1] and 18% in assay [2].

Consider `O=C1O[C@@H](COc2ccon2)CN1c1cc(F)c(C2=CCN(Cc3ccccc3)CC2)c(F)c1`, for which the growth inhibition in assay [1] was 2%; in assay [2] it was 0%.

Regarding `CO[C@@H]1CN(c2ccc(C#CC3(O)CN4CCC3CC4)c(Cc3ccccc3)n2)C[C@H]1O` (stereo partly drawn), the growth inhibition is 9.75% in assay [1] and 5.5% in assay [2].

`CCc1nn(C)c(C(=O)NCc2ccc(Oc3ccc(C)cc3)cc2)c1Cl`: the results for the growth inhibition in assay [1] and in assay [2] were 93.2% (active) and 96.5% (active), respectively.

`Cc1nn(Cc2ccccc2)c(Cl)c1C(=O)NC1CCCCCC1`: the figures for the growth inhibition in assay [1] and in assay [2] were 21.5% and 3%, respectively.

For the molecule `Nc1c2c(nc3sc4c(c13)CCCC4)CCCC2`, the growth inhibition was 6.75% in assay [1] and 17% in assay [2].

In the case of `Cc1cc(C2=NOC(c3cc(Cl)c(F)c(Cl)c3)(C(F)(F)F)C2)ccc1C(=O)NCc1ccc2c(c1)C(C)(C)OB2O` (stereo not drawn), the growth inhibition in assay [1] is 14.5%; in assay [2] it was 18.2%.

As for `CO/C=C(/C(=O)OC)c1ccccc1Oc1cc(Oc2ccccc2C#N)ncn1`, the figures for the growth inhibition in assay [1] and in assay [2] were 95.5% (active) and 27.5%, respectively.

In the case of `CO/N=C(\C(=O)OC)c1ccccc1CO/N=C(\C)c1cccc(C(F)(F)F)c1`, the growth inhibition was 96.8% (active) in assay [1] and 40% in assay [2].

As for `Cc1cccc(C(=O)Nc2ccnc(N(C)C3CCN(CC(C)C)CC3)c2)c1`, the figures for the growth inhibition in assay [1] and in assay [2] were 5.5% and 9%, respectively.

Turning to `CC(C)(C)C(O)C(Oc1ccc(-c2ccccc2)cc1)n1cncn1` (stereo not drawn), the values for the growth inhibition in assay [1] and in assay [2] were 67.5% and 61.8%, respectively.

For the molecule `Cc1nn(C)c(C)c1NS(=O)(=O)c1c(Cl)cc(-c2ccnc(N3CCNCC3)c2)cc1Cl`, the growth inhibition was 15.2% in assay [1] and 17.5% in assay [2].

For `O=C1O[C@@H](CO)CN1c1cc(F)c(C2=CCN(Cc3ccccc3)CC2)c(F)c1`, the growth inhibition was 6.75% in assay [1] and 0.5% in assay [2].

As for `CC1COC(Cn2cncn2)(c2ccc(Oc3ccc(Cl)cc3)cc2Cl)O1` (stereo not drawn), the growth inhibition in assay [1] was 97% (active); in assay [2], 70.2%.
